The list is not random: actives were taken first. Their share in the collection is about 3.3%.
Smad3 FoxH1 inh – Smad3 (human) transcription factor binding inhibition; P84022; TR-FRET Smad3/Dy647-FoxH1 peptide binding, europium anti-His; inhibition, % at 25 µM; hit rate 0.29% among 88,000; AID 630;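 active = compounds that reduce the energy-transfer binding signal between the protein and its labelled peptide by more than half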;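 note: 0% = Smad3 plus labelled peptide maximal FRET and 100% = peptide-only background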
Target sequence (P84022 whole entry, looked up): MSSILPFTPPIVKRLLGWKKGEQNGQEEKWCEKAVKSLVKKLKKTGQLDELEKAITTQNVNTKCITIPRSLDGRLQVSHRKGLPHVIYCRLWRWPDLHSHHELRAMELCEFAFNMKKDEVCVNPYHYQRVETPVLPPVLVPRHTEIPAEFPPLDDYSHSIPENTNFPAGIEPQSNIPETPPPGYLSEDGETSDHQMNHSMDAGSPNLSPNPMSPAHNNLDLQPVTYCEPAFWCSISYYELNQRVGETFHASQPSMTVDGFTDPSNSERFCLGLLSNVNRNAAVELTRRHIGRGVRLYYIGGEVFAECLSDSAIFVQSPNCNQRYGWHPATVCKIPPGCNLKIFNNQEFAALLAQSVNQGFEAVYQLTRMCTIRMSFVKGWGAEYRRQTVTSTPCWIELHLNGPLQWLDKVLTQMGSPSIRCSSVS
FAK inh – FAK (human) kinase inhibition. Q05397. biochemical FAK kinase activity assay. inhibition, %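 (tested at 7 µM)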. hit rate 0.84% among 97,000;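 note: 0% = DMSO and 100% = reference compound high control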
ERa coact pot – enhances coactivator binding to human estrogen receptor alpha; coactivator binding (% of control), % at 25.6 µM; hit rate 1.3% among 86,000; AID 639; P03372; TR-FRET ERalpha-LBD/SRC-Cy5 coactivator binding, 2 h; 100 = basal binding, no effect; in the data active = activity above about 200%;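 note: binding measured in presence of low estradiol as agonist stimulus; 0% = peptide alone without receptor and 100% = receptor with peptide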
ERb SRC1 inh – ER-beta (human) coactivator binding inhibition. TR-FRET ER-beta LBD / SRC1-Cy5 peptide binding; receptor agonist-loaded with 1 µM estradiol. AID 633. Q92731. inhibition, % at 25.6 µM. hit rate 1.3% among 86,000;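 active = compounds whose percent inhibition of the receptor-coactivator binding signal exceeds about 50% in the single-dose screen, limit read from the data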;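 note: 0% = receptor plus peptide wells without compound and 100% = peptide-only wells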
ERa coact inh – ER-alpha (human) coactivator binding inhibition; P03372; TR-FRET ER-alpha LBD / SRC-1 peptide, estradiol-bound; inhibition, % at 25.6 µM; hit rate 1.7% among 86,000; AID 629; in the data active = inhibition above about 50%;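 note: 0% = receptor plus peptide control and 100% = peptide only without receptor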
FAK inh conf – confirmation of human focal adhesion kinase (FAK) inhibitors; inhibition, % at 7 µM; FAK kinase biochemical inhibition assay; shares compounds with FAK inh; hit rate 28% among 750; AID 794
* hit, by the source's call; nt = no result shown; [ ] = dose if it differs, or a comment. Cut-off read from the data, not from the text of the source, unless noted: active = inhibition above about 19%; inactive = the rest.

SMILES | Smad3 FoxH1 inh | FAK inh | ERa coact pot | ERb SRC1 inh | ERa coact inh | others
CCCCn1c(NC(=O)c2ccco2)c(C(=O)OCC)c2nc3ccccc3nc21 | 41.6 | 27.3* | 85.3 | 4.2 | 4.2 | FAK inh conf=-0.3
C[C@H]1CCCC(=O)CCC/C=C/c2cc(O)cc(O)c2C(=O)O1 | 2.6 | 35.3* | 96.7 | 14.6 | 24.2 | FAK inh conf=30.7*
CC1=CC(=C2C(=O)NC(=S)NC2=O)C=C(C(F)(F)F)N1C | 11.2 | 0.4 | 61.9 | 63.4*[fluorescence artefact?] | 52.2*[fluorescence artefact?]
CC(C)OCCCNC(=O)c1c(N)n(CC2CCCO2)c2nc3ccccc3nc12 (stereo not drawn) | 7.6 | 3.7 | 83.5 | 7.0 | 21.6
Cc1nc2cc(C(=O)N3CCC4(CC3)OCCO4)ccc2n1-c1cccc(F)c1 | 2.2 | -2.4 | 121.7 | -8.5 | 3.0
O=C(c1ccc2nc(-c3ccco3)c(-c3ccco3)nc2c1)N1CCC2(CC1)OCCO2 | 5.5 | nt | 38.8 | 75.9*[fluorescence artefact?] | 56.5*[fluorescence artefact?]
O=S(=O)(O)/C(=C\c1ccccc1)c1ccccc1 (tested in a mixture with another compound) | 11.6 | nt | nt | nt | nt
Cc1c(C(=O)N2CCC3(CC2)OCCO3)oc2ccc(S(=O)(=O)N3CCOCC3)cc12 | 66.5* | -1.4 | 108.2 | -4.0 | 3.3
CCCNC(=O)c1c(N)n(CC2CCCO2)c2nc3ccccc3nc12 (stereo not drawn) | 60.6* | 15.3 | 70.6 | 14.9 | 11.8
CN(C)CS/C(N)=N/[C@H](O)C(Cl)(Cl)Cl | 53.8* | nt | nt | nt | nt
COc1ccc(C(=O)O[C@@H]2CC[C@@]3(C)[C@@H]4CC[C@@H]5[C@@]6(O)C[C@@H](O)[C@@]7(O)[C@@H](CN8C[C@H](C)CC[C@H]8[C@]7(C)O)[C@]6(O)C[C@@]53O[C@@]42O)cc1OC | 19.7 | nt | nt | nt | nt
O=C(O)CN1CCN(CC(=O)O)CC(=O)[O][Hg][O]C(=O)C1 | 0.0 | nt | nt | nt | nt
Cc1c(C(=O)N2CCC3(CC2)OCCO3)oc2ccccc12 | -0.1 | -0.1 | 105.7 | -24.2 | -26.6
C=CCOc1ccc(CC2C(=O)N(C)C(=O)N(C)C2=O)cc1 | 29.7 | 6.8 | 96.8 | 37.1 | 57.4*
CCCCOCCCn1c(N)c(C(=O)OCCOC)c2nc3ccccc3nc21 | 8.5 | -1.2 | 119.2 | 2.6 | -12.7
N[C@H](Cc1c[nH]c2ccccc12)P(=O)(O)O | 1.1 | nt | nt | nt | nt
COc1ccc(OCC(=O)Nc2ccc(Cl)cc2C(=O)c2ccccc2)cc1 | nt | 25.0* | nt | nt | nt | FAK inh conf=-0.5

Assay outcomes as filed in PubChem BioAssay.
